From PubChem BioAssay (NCI)
Where “and” joins values, the source holds several entries; their conditions need not be identical. Identical values can stand only once. Compounds without any hit were thinned out: in the full panel of roughly 83,000, 20% have a hit.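 Testing used 96-well plates and a 48-hour single-concentration exposure. Example: -40 means 40% of the starting cells died.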 Calls of active or inactive are those of the source. How the source made its calls: active means growth percent below 10; inactive means the rest.

How the values were obtained:
Experiment in all cases: NCI-60 one-dose screen, 48 h (100 = growth as untreated, 0 = no growth, -100 = all killed)
SR leukemia = conditions: 10 µM
RPMI-8226 leukemia = conditions: 10 µM
OVCAR-8 ovarian = conditions: 10 µM
OVCAR-5 ovarian = conditions: 10 µM
OVCAR-4 ovarian = conditions: 10 µM
SK-OV-3 ovarian = conditions: 10 µM
IGROV1 ovarian = conditions: 10 µM
OVCAR-3 ovarian = conditions: 10 µM
HS 578T breast = conditions: 10 µM
NCI/ADR-RES ovarian = conditions: 10 µM
T-47D breast = conditions: 10 µM
BT-549 breast = conditions: 10 µM
MDA-MB-435 melanoma = conditions: 10 µM
MCF7 breast = system: MCF7 breast
HCT-116 colon = conditions: 10 µM
HCC-2998 colon = conditions: 10 µM
KM12 colon = conditions: 10 µM
SW-620 colon = conditions: 10 µM

SMILES | growth (SR leukemia) | growth (RPMI-8226 leukemia) | growth (OVCAR-8 ovarian) | growth (OVCAR-5 ovarian) | growth (OVCAR-4 ovarian) | growth (SK-OV-3 ovarian) | growth (IGROV1 ovarian) | growth (OVCAR-3 ovarian) | growth (HS 578T breast) | growth (NCI/ADR-RES ovarian) | growth (T-47D breast) | growth (BT-549 breast) | growth (MDA-MB-435 melanoma) | growth (MCF7 breast; 10 µM unless noted) | growth (HCT-116 colon) | growth (HCC-2998 colon) | growth (KM12 colon) | growth (SW-620 colon) | growth (MCF7 breast; 10 µM) | growth (MCF7 breast; 100 µM)
NC(C(=O)O)C(O)c1ccco1 (stereo not given) | 112% (inactive) | 101% (inactive) | 103% (inactive) | 108% (inactive) | 114% (inactive) | 107% (inactive) | 124% (inactive) | 117% (inactive) | 107% (inactive) | 112% (inactive) | 98% (inactive) | 109% (inactive) | 107% (inactive) | 95.2% (inactive) | 111% (inactive) | 107% (inactive) | 107% (inactive) | – | – | –
CN(C)C(C)(C)CC(C)(C)C | 93.5% (inactive) | 110% (inactive) | 109% (inactive) | 102% (inactive) | 108% (inactive) | 109% (inactive) | 106% (inactive) | 100% (inactive) | 104% (inactive) | 103% (inactive) | 104% (inactive) | – | 109% (inactive) | 101% (inactive) | 100% (inactive) | 109% (inactive) | 93.6% (inactive) | 101% (inactive) | – | –
Cc1cc(N2CCC(N3CCCC3)CC2)nc(/N=C(\N)Nc2ccc(Cl)c(Cl)c2)n1 | -54.3% (active) | -36.7% (active) | -9.16% (active) | 19% (inactive) | -13.2% (active) | 88.3% (inactive) | 12.3% (inactive) | 69.7% (inactive) | -25.8% (active) | 30.3% (inactive) | 106% (inactive) | – | -98.6% (active) | -44.7% (active) | -93.3% (active) | – | 9.92% (active) | -56% (active) | – | –
O=C(Nc1cc(-c2ccccc2)[nH]n1)c1ccc(Cl)cc1 | 47.7% (inactive) | 36.6% (inactive) | 84.3% (inactive) | 80.7% (inactive) | 71% (inactive) | 62.7% (inactive) | 3.1% (active) | 80.5% (inactive) | 80.6% (inactive) | 85% (inactive) | 74.1% (inactive) | – | 86.4% (inactive) | 87.6% (inactive) | 72.3% (inactive) | 100% (inactive) | 48.6% (inactive) | 86.1% (inactive) | – | –
CN(C)CCC(=O)c1ccc(O)cc1 | 105% (inactive) | 89.6% (inactive) | 102% (inactive) | 115% (inactive) | 108% (inactive) | 110% (inactive) | 113% (inactive) | 97.4% (inactive) | 112% (inactive) | 106% (inactive) | 96.4% (inactive) | – | 110% (inactive) | 97.7% (inactive) | 106% (inactive) | 104% (inactive) | 99.9% (inactive) | 107% (inactive) | – | –
C#Cc1cccc(NC(=O)c2ccc(Cl)cc2Cl)c1 | 115% (inactive) | 78.1% (inactive) | 105% (inactive) | 110% (inactive) | 95.5% (inactive) | 95.5% (inactive) | 115% (inactive) | 109% (inactive) | 108% (inactive) | 104% (inactive) | 95.2% (inactive) | – | 103% (inactive) | 90.3% (inactive) | 93.2% (inactive) | – | 115% (inactive) | 91.9% (inactive) | – | –
CCCCC1(CC)COC(CCC)OC1 (stereo not given) | 106% (inactive) | 102% (inactive) | 101% (inactive) | 95.9% (inactive) | 115% (inactive) | 104% (inactive) | 129% (inactive) | 108% (inactive) | 109% (inactive) | 105% (inactive) | 104% (inactive) | – | 118% (inactive) | 96.6% (inactive) | 98.8% (inactive) | – | 104% (inactive) | 110% (inactive) | – | –
O=C1Cc2cc(O)ccc2O1 | 91.8% (inactive) | 96.1% (inactive) | 102% (inactive) | 113% (inactive) | 118% (inactive) | 99.8% (inactive) | 104% (inactive) | 120% (inactive) | 119% (inactive) | 107% (inactive) | 101% (inactive) | 109% (inactive) | 105% (inactive) | 101% (inactive) | – | 105% (inactive) | 112% (inactive) | – | – | –
COc1cc2c3cc1Oc1c(OC)c(OC)cc4c1C(Cc1ccc(O)c(c1)Oc1ccc(cc1)CC3N(C)CC2)N(C)CC4 (stereo not given) | -1.66% (active) | -27.4% (active) | 7.71% (active) | -0.193% (active) | 13.5% (inactive) | 43% (inactive) | 13.7% (inactive) | 18.8% (inactive) | 55.3% (inactive) | 0.974% (active) | -64.6% (active) | 32.8% (inactive) | – | – | -94.7% (active) | -72.7% (active) | 12.9% (inactive) | -46.8% (active) | -71% (active) | 81.8% (inactive) and -100% (active)
Cc1cc(OCCO)cc(C)c1Cl | 124% (inactive) | 102% (inactive) | 106% (inactive) | 115% (inactive) | 122% (inactive) | 117% (inactive) | 113% (inactive) | 118% (inactive) | 104% (inactive) | 108% (inactive) | 111% (inactive) | 116% (inactive) | – | 110% (inactive) | 101% (inactive) | 102% (inactive) | 107% (inactive) | 107% (inactive) | – | –
CC(=O)Nc1c(C)cc(C)cc1C | 98.7% (inactive) | 111% (inactive) | 104% (inactive) | 115% (inactive) | 95.9% (inactive) | 113% (inactive) | 110% (inactive) | 102% (inactive) | 111% (inactive) | 99.7% (inactive) | 98.2% (inactive) | – | 102% (inactive) | 96.5% (inactive) | 102% (inactive) | 104% (inactive) | 103% (inactive) | 106% (inactive) | – | –
CCN(CC)C(=O)/C=C(/C)c1ccccc1 | 107% (inactive) | 109% (inactive) | 105% (inactive) | 113% (inactive) | 92.7% (inactive) | 107% (inactive) | 117% (inactive) | 111% (inactive) | 101% (inactive) | 102% (inactive) | 102% (inactive) | – | 108% (inactive) | 102% (inactive) | 106% (inactive) | – | 111% (inactive) | 102% (inactive) | – | –
